Source: PubChem BioAssay
CD11b adhes enh: enhancers of CD11b/CD18 adhesion to fibrinogen, primary screen, K562 cells, luminescence; activation, % at 10 µM; 0.07% of 93,000 active; ATPlite luminescence; Integrin beta-2 (Homo sapiens) + Integrin alpha-M (Homo sapiens), P05107+P11215;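 active = 10 µM primary screen giving 50% or more activity, confirmed by 40% or more on retest at that dose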
Target sequence (P05107 whole entry, looked up, other chains not shown): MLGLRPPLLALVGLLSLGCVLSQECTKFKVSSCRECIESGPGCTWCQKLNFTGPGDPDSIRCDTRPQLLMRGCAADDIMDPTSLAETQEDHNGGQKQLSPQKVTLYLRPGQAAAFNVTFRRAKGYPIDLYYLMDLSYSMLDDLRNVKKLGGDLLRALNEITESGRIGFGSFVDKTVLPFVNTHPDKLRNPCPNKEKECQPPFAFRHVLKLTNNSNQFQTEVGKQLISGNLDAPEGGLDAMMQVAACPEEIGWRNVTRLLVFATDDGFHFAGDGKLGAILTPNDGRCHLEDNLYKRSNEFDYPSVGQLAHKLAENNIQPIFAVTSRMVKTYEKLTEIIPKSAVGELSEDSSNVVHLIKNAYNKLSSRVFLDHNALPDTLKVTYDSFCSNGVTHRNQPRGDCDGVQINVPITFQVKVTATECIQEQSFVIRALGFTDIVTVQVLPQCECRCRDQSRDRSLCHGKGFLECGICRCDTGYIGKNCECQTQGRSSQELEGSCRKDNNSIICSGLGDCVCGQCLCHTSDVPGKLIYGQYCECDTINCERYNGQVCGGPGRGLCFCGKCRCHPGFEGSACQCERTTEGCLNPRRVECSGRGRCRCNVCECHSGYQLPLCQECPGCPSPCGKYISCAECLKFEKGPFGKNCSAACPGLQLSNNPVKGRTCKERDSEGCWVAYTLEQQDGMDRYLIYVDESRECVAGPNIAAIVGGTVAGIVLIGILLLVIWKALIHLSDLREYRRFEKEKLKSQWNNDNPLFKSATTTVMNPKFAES
CYP2C9 inh: blockers of cytochrome P450 2C9 activity – biochemical, luminescence, ADME assay, primary screen | P11712 | CYP2C9 Supersomes, luciferin-H conversion | inhibition, % at 5 µM | 20% of 96,000 active | AID 777, 2007;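 active = blocking of liver enzyme CYP2C9 beyond about 50% at 5 µM, limit read from the data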
CYP2C19 inhib: blockers of cytochrome P450 2C19 activity – biochemical, luminescence, ADME assay, primary screen; inhibition, % at 5 µM; AID 778, 2007; 21% of 96,000 active; CYP2C19 Supersomes, luciferin-H EGE luminescence, 30 min;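 active = CYP2C19 inhibition above a set limit at 5 µM in the primary screen, cut at about 50% in these data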;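 note: plate controls were negative control wells for no effect and 2.5 mM tranylcypromine positive control for full effect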
CYP2C9 activ: human CYP2C9 activators, primary screen, biochemical, luminescence; Cytochrome P450 2C9 (Homo sapiens), P11712; recombinant CYP2C9, luciferin-H conversion; stronger effect = higher value; factor 1 = untreated enzyme, 0 = blocked; activation factor at 5 µM; 1.4% of 96,000 active;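 active = activation factor of 2 or more for CYP2C9 at a 5 µM dose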;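 note: 0 = sulfaphenazole-blocked wells and 1 = vehicle-only wells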
CYP2C19 activ: human CYP2C19 activators, primary screen, biochemical, luminescence; Cytochrome P450 2C19 (Homo sapiens), P33261; recombinant CYP2C19, luciferin-H EGE luminescence; stronger effect = higher value; 0 = fully inhibited enzyme, 1 = untreated enzyme; activation factor at 5 µM; 96,000 tested, under 10 active; AID 1025, 2008;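 active = activation factor of at least 2 at 5 µM in the primary screen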;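 note: 0 = wells with 2.5 mM tranylcypromine and 1 = vehicle-only wells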
Mac1 fbg inh: inhibitors of CD11b/CD18 adhesion to fibrinogen, primary screen, K562 cells, luminescence | Integrin beta-2 (Homo sapiens) + Integrin alpha-M (Homo sapiens), P05107+P11215 | ATPlite luminescence; Mn2+ added to activate the integrin | inhibition, % at 10 µM | 0.54% of 93,000 active;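 active = primary inhibition of 50% or more at 10 µM, then 40% or more on retest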
Active calls of the source: *; . = no result given. Rows were chosen to be rich in hits. Some 28% of all compounds tested hit in one or more screens of this group.

SMILES	CD11b adhes enh	CYP2C9 inh	CYP2C19 inhib	CYP2C9 activ	CYP2C19 activ	Mac1 fbg inh
COc1ccc(/C=C/C(=O)NNc2c(F)c(F)cc(F)c2F)cc1OC	12.4	31.0	15.8	0.7	0.8	-18.2
CC1NC(=O)N(C)C2NC(=O)N(C)C(c3ccccc3)C12 (stereo unspecified)	-3.2	-0.3	-1.2	1	1	-10.9
Cc1cc(C)n(C(=O)CSc2nnc(SCC(=O)n3nc(C)cc3C)s2)n1	1.3	-14.8	-19.7	1.1	1.2	3.4
CCOc1cc(C)c(C(C)C)cc1S(=O)(=O)N1CCOCC1	1.8	15.6	45.2	0.8	0.5	-10.6
CC1(C)C(=O)Nc2ccccc2N1C(=O)COC(=O)C1CCCCC1	-3.5	61.2*	61.9*	0.4	0.4	-1.7
O=c1c2c3c(sc2n2cnnc2n1CCc1ccccc1)CCCC3	-2.1	11.3	6.7	0.9	0.9	0.3
O=C(CNC(=O)c1ccccc1)OCc1nc2ccccc2s1	2.2	.	.	.	.	-4.5
Cc1ccc2nc(-c3cccc(NS(C)(=O)=O)c3)cc(-c3ccccc3)c2c1	-4.2	.	.	.	.	.
CC(=O)N1CCN(c2ccc(NCc3ccc(C)cc3)cc2)CC1	0.6	53.6*	44.1	0.5	0.6	0.1
Cc1cc(C(=O)CSc2nnc(-c3ccccc3)n2-c2ccccc2)c(C)n1-c1ncn[nH]1	-0.1	57.8*	61.8*	0.4	0.4	27.4
CCCN1c2cccc3cccc(c23)S1(=O)=O	0.6	-336.3	89.9*	4.4*	0.1	.
OC(CN1CCCCC1)Cn1c(C(F)(F)F)nc2ccccc21 (stereo unspecified)	-2.9	-12.3	-2.4	1.1	1	-26.1
COc1ccc(C(c2nnnn2C(C)(C)C)N2CCN(c3nc4ccccc4s3)CC2)cc1OC (stereo unspecified)	1.7	98.4*	56.0*	0	0.4	-8.4
CC(NC(=O)CN1CCN(c2ncccn2)CC1)c1ccc(F)cc1 (stereo unspecified)	-0.8	92.5*	39.1	0.1	0.6	-1.3
CC(=O)C1=C(C)NC(SCC(N)=O)=C(C#N)C1c1cccnc1 (stereo unspecified)	-5.3	3.5	3.8	1	1	-5.8
CN1/C(=C/C2CC(=O)N(c3ccc([N+](=O)[O-])cc3)C2=O)C(C)(C)c2ccccc21 (stereo unspecified)	-1.4	18.6	79.8*	0.8	0.2	-1.3
CC1CCc2c(sc3ncnc(NCCCOC(C)C)c23)C1 (stereo unspecified)	-1.7	89.3*	98.2*	0.1	0	8.1
COC(=O)c1cccc(S(=O)(=O)N2CCCCC2)c1	-3.2	8.0	58.2*	0.9	0.4	-16.6
CC(C)(C)c1ccc(NC(=S)NCc2cccs2)cc1	-2.0	-29.0	36.2	1.3	0.6	14.3
COc1cc(OC)cc(C(=O)N[C@H](C(=O)NC23CC4CC(CC(C4)C2)C3)C(C)C)c1	-4.9	44.1	45.8	0.6	0.5	-2.2
CCN1C(=O)c2cccc3c(NC(=O)c4ccc(S(=O)(=O)N(C)C)cc4)ccc1c23	2.9	36.5	12.6	0.6	0.9	4.6
Cc1[nH]nc2c1C(c1ccc3c(c1)OCO3)C(C#N)=C(N)O2 (stereo unspecified)	-0.6	56.9*	59.8*	0.4	0.4	0.8
NC(=O)c1ncc(C(F)(F)F)cc1Oc1ccc(C(F)(F)F)cc1	-2.3	19.3	75.3*	0.8	0.2	-7.8
CCOc1ccc(NCc2cc3c(C(C)(C)C)nn(-c4ccccc4)c3[nH]c2=O)cc1	-1.7	58.7*	15.4	0.4	0.8	11.0
O=C(CSc1nnc(NC2CCCCC2)s1)Nc1ccc(N2CCOCC2)cc1	.	17.7	-1.9	0.8	1	.
SMILES	CD11b adhes enh	CYP2C9 inh	CYP2C19 inhib	CYP2C9 activ	CYP2C19 activ	Mac1 fbg inh
COc1ccc(Cc2nnc(SCC(=O)NCc3ccco3)o2)cc1	-5.2	41.5	41.5	0.6	0.6	14.1
Cc1ccc(-c2nnc(NCc3nc4ccccc4[nH]3)c3ccccc23)cc1S(=O)(=O)N(C)C	47.6	.	.	.	.	23.0
CC(C)CC(/C(O)=C(\C#N)c1nc2ccccc2[nH]1)N1C(=O)c2ccccc2C1=O (stereo unspecified)	-7.0	94.7*	96.2*	0.1	0	18.3
O=[N+]([O-])c1ccccc1/C=N/Nc1nnc(-c2ccccc2)c(-c2ccccc2)n1	-6.6	.	.	.	.	-7.8
COc1nc(-c2ccccc2)cc(-c2ccc(OC)c(OC)c2)n1	6.6	79.8*	75.8*	0.2	0.2	8.4
c1ccc(OCCCCn2cnc3ccccc32)cc1	-9.2	8.7	59.9*	0.9	0.4	63.1*
CCC(C)NC(=O)c1ccccc1NS(=O)(=O)c1ccc(OC)c(OC)c1 (stereo unspecified)	0.6	-35.2	79.6*	1.4	0.2	-0.7
C=CCNc1nc2c3ccccc3n(C(C)=O)c2s1	-1.9	67.6*	6.3	0.3	0.9	-3.8
CC1CCCN(Cc2cnc(Cl)s2)C1 (stereo unspecified)	-2.0	2.5	53.1*	1	0.5	-6.4
CCn1cc(C(=O)NC2CCCCCC2)c2cc(OC)c(OC)cc2c1=O	1.2	5.5	4.2	0.9	1	0.5
COc1ccc(NC(=O)CSc2nc3ccccc3cc2Cc2ccccc2)cc1	.	33.2	85.2*	0.7	0.1	.
CC(C)(C)c1ccc(C(=O)NC(=S)Nn2cnnc2)cc1	-0.7	.	.	.	.	8.8
CC1=C(C(=O)OC(C)C)C(c2cccs2)C(C(=O)OC(C)C)=C(C)N1	-0.9	.	.	.	.	-2.8
COc1ccccc1NC(=O)N1CCCC1C(=O)NC12CC3CC(CC(C3)C1)C2 (stereo unspecified)	-0.3	-14.0	10.0	1.1	0.9	-6.0
COc1ccc(CSCC(=O)Nc2ccc(S(=O)(=O)N3CCCCCC3)cc2)cc1	2.1	.	.	.	.	32.4
COC(=O)[C@@H](NC(=O)NCc1ccccc1Cl)C(C)C	.	2.2	45.0	1	0.6	.
CCC1CCCCN1C(=O)Cn1c(=O)n(CCC(=O)NCc2ccco2)c(=O)c2sccc21 (stereo unspecified)	0.3	45.4	4.7	0.5	1	-10.5
CCn1c(COc2ccc3c(c2)CCCC3)nnc1SCC(=O)Nc1ccc(C(=O)OC)cc1	52.0	.	.	.	.	-14.8
CC1CN(S(=O)(=O)c2ccccc2)CC(C)O1 (stereo unspecified)	-1.4	-0.1	33.9	1	0.7	-4.0
C=CC[N+](C)(C)C/C(Cl)=C(\Cl)c1ccccc1	1.5	54.8*	-13.9	0.5	1.1	-1.9
Cc1nc(SCc2cccc(Oc3ccccc3)c2)n[nH]1	-2.5	25.8	40.1	0.7	0.6	-2.2
CN(C)CCCOC(=O)c1ccccc1Cl	1.4	22.5	19.9	0.8	0.8	-5.5
O=C(Nc1nc2ccccc2s1)C1CC(=O)N(c2ccc(Br)cc2)C1 (stereo unspecified)	-1.8	46.4	0.5	0.5	1	25.9
